# Source: PubChem BioAssay
# The source made the active and inactive calls. Unless noted, no rule for the calls is given here.
# Key:
# [1] = HepG2 liver cancer cell viability effects, profiling panel, resazurin fluorescence, 24 h, PK04 Diversity Set (AID 1172); conditions: higher = more signal
# [2] = basal S. cerevisiae growth modulation, no modifier, primary screen, OD600, strain BY4716, 24 h, basal condition (AID 1173); conditions: OD600, 24 h, higher = more signal, called active from +8 up or from −8 down
# [3] = MM1S myeloma cell viability, profiling panel, resazurin fluorescence, basal, 24 h, PK04 Diversity Set (AID 1174); conditions: higher = more signal, called active from +8 up or from −8 down;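 also: MM1S multiple myeloma cell line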
# [4] = target: Dihydroorotate dehydrogenase (quinone), mitochondrial (Plasmodium falciparum (isolate 3D7)) (UniProt Q08210); assay: PfDHODH enzyme inhibitors, primary screen, biochemical, C-terminal His tag, absorbance 600 nm (AID 1175); conditions: DCIP absorbance 600 nm, higher = more signal, called active from +8 up or from −8 down;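 also: recombinant parasite enzyme with a five histidine tag at its C terminus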
# Dihydroorotate dehydrogenase (quinone), mitochondrial (Plasmodium falciparum (isolate 3D7)), sequence (Q08210 whole entry, looked up): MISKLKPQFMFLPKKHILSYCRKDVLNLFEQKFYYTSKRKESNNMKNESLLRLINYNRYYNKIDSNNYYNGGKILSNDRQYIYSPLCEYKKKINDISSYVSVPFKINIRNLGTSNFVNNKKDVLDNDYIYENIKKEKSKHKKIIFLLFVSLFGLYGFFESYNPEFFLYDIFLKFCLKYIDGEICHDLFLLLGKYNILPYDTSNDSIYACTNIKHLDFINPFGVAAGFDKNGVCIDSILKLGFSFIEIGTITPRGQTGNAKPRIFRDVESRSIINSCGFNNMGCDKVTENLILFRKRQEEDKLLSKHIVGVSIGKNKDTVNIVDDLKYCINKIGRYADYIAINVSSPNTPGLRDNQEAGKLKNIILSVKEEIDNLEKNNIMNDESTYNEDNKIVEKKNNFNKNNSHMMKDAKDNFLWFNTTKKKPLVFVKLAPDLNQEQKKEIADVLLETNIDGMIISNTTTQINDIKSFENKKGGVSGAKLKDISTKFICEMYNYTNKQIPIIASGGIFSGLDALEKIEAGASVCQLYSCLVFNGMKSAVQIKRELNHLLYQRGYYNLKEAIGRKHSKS
# [5] = P. aeruginosa biofilm formation inhibitors, primary screen, strain PAO1, LB-PBS medium, absorbance 600 nm (AID 1176); conditions: P. aeruginosa PAO1 growth/biofilm, A600, 12 h; higher = more signal
# [6] = S. cerevisiae RM11-1a growth modifiers, primary screen, strain RM11-1a, OD600, basal, 24 h (AID 1177); conditions: OD600, 24 h, higher = more signal, called active from +8 up or from −8 down;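 also: cultures grown under basal conditions with no added stressor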
# [7] = E. coli acrAB mutant growth effects, primary screen, E. coli filamentation inducers, strain DRC39, OD650, 24 h (AID 1178); conditions: higher = more signal, called active from +8 up or from −8 down;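 also: growth measured as culture turbidity by optical density at 650 nm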
# [8] = E. coli acrAB mutant growth effects, primary screen, E. coli filamentation inducers, strain DRC39, OD650, 48 h (AID 1179);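 also: screen aims at cell division blockers that make cells filament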; conditions: E. coli DRC39 delta-acrAB growth, higher = more signal, called active from +8 up or from −8 down
# [9] = RPMI8226 myeloma cell viability, profiling panel, resazurin fluorescence, basal, 24 h, PK04 Diversity Set (AID 1180); conditions: higher = more signal;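 also: RPMI8826 multiple myeloma cell line at 5000 cells per well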
# [10] = target: E3 ubiquitin-protein ligase XIAP (Homo sapiens) (UniProt P98170); assay: XIAP binders, primary screen, biophysical, small-molecule microarray, fluorescence 635 nm (AID 1181); conditions: small-molecule microarray binding, higher = more signal;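 also: score merges 667 nm emission and signal to noise over triplicate slides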
# E3 ubiquitin-protein ligase XIAP (Homo sapiens), sequence (P98170 whole entry, looked up): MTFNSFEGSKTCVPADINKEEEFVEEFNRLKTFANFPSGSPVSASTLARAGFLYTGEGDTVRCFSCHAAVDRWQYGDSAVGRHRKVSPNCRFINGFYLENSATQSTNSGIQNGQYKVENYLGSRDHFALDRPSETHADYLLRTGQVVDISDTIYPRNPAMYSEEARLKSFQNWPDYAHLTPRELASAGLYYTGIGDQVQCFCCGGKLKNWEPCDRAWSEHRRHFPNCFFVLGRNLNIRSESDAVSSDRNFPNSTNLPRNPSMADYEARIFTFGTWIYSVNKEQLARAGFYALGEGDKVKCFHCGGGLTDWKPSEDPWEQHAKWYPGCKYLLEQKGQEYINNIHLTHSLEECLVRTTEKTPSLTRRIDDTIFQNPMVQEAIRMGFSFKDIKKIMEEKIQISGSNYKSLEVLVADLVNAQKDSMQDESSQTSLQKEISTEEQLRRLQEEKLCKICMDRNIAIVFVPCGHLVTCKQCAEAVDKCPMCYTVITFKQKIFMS
# [11] = system: XIP peptide (Xip251-270) binding; assay: small-molecule binders of XIP peptide, primary screen, biochemical, small-molecule microarray, fluorescence 635/667 nm, 0.1 µg/mL protein (AID 1182); conditions: fluorescent protein binding, 635 nm, higher = more signal, called active from +8 up or from −8 down
# [12] = system: XIP peptide (Xip251-270); assay: small-molecule binders of XIP peptide, primary screen, biochemical, small-molecule microarray, fluorescence 635/667 nm, 0.5 µg/mL protein (AID 1183); conditions: small-molecule microarray binding, fluorescence 635 nm; higher = more signal
# [13] = Plasmodium falciparum growth inhibition, primary screen, strain 3D7, DAPI fluorescence, 100 nL (AID 1184);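 also: parasites grown inside human red blood cells in medium with human serum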; conditions: P. falciparum 3D7 growth, 3 d, higher = more signal
# [14] = target: Homeobox protein Hox-A13 (Mus musculus) (UniProt Q62424); assay: inhibitors of HoxA13-DNA binding, primary screen, biochemical, fluorescence polarization, labeled oligonucleotide (AID 1185); conditions: 15 min, higher = more signal, called active from +8 up or from −8 down
# Homeobox protein Hox-A13 (Mus musculus), sequence (Q62424 whole entry, looked up): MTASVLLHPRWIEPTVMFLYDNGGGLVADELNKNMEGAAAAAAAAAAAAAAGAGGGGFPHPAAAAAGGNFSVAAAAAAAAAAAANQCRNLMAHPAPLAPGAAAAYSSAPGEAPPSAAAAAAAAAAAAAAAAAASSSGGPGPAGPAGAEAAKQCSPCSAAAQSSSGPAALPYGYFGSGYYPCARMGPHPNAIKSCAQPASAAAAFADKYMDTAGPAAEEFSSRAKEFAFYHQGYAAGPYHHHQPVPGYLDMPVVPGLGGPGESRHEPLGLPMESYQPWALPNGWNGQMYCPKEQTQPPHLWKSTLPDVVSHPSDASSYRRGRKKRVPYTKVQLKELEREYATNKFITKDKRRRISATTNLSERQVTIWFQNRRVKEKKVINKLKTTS
# [15] = inhibitors of hydroxyurea-induced Chk1 phosphorylation, primary screen, imaging, HeLa, phospho-Chk1 antibody, percent positive cells (AID 1186); conditions: hydroxyurea-induced phospho-Chk1 immunofluorescence imaging, higher = more signal
# [16] = inhibitors of hydroxyurea-induced Chk1 phosphorylation, primary screen, imaging, HeLa, phospho-Chk1 nuclear intensity (AID 1187); conditions: hydroxyurea-induced phospho-Chk1 immunofluorescence imaging, higher = more signal
SMILES,z-score [1],z-score [2],z-score [3],composite z-score [4],z-score [5],z-score [6],z-score [7],z-score [8],z-score [9],composite z-score [10],composite z-score [11],composite z-score [12],z-score [13],z-score [14],z-score [15],z-score [16]
C=C(COC)/C(=C/C[C@@H](OC(C)=O)c1ccccc1OCCO)c1cnc2ccccc2c1,-1.15,-2.19 (inactive),-0.975 (inactive),-7.89 (inactive),-0.104 (inactive),0.315 (inactive),-1.17 (inactive),-0.828 (inactive),-0.3,0.0739,0.534 (inactive),0.69,-2.92,-5.76 (inactive),-0.5 (inactive),-0.376 (inactive)
CC(=O)c1ccc(C(O)C2C=CC3C(=O)N(c4ccccc4)C(=O)C3N2Nc2ccc(C(C)C)cc2)cc1 (configuration not stated),-0.866,-0.829 (inactive),-1.44 (inactive),0.774 (inactive),0.503 (inactive),0.677 (inactive),0.481 (inactive),0.463 (inactive),-0.721,0.102,0.248 (inactive),0.525,-1.33,-2.09 (inactive),0.0577 (inactive),-0.371 (inactive)
[N-]=[N+]=NCc1ccccc1[C@@H]1OC(c2ccc(OCCCO)cc2)=N[C@]1(Cc1ccccc1N=[N+]=[N-])C(=O)NCC(O)CO (some centres not stated),-0.897,-0.815 (inactive),-0.954 (inactive),-0.728 (inactive),0.507 (inactive),0.628 (inactive),-0.0582 (inactive),0.625 (inactive),-1.47,0.243,1.45 (inactive),0.5,-2.31,-2.19 (inactive),-0.168 (inactive),0.0749 (inactive)
COc1ccc(C(=O)Nc2cccc(CN3C(=O)[C@@]4(O[C@@H](CC(=O)N5CCC[C@H]5CO)[C@H]([Si](C)(C)c5ccc(OC)cc5)[C@H]4C)c4ccccc43)c2)cc1,-0.429,-0.0739 (inactive),-1.17 (inactive),-5.69 (inactive),1.03 (inactive),0.844 (inactive),0.603 (inactive),0.274 (inactive),-1.25,0.147,0.802 (inactive),0.639,-2.16,-2.8 (inactive),-0.142 (inactive),0.071 (inactive)
CC(C)N1C(=O)c2ccccc2[C@@H](C(=O)NCC(F)(F)F)[C@@H]1c1ccc(CO)cc1,0.4,-0.102 (inactive),0.0516 (inactive),-0.262 (inactive),-0.0807 (inactive),0.436 (inactive),-0.196 (inactive),-0.484 (inactive),0.236,-0.111,-0.258 (inactive),-0.245,0.872,-1.73 (inactive),0.0626 (inactive),0.11 (inactive)
[N-]=[N+]=NCc1ccccc1[C@@H]1OC(c2ccc(OCCCO)cc2)=N[C@]1(Cc1ccccc1N=[N+]=[N-])C(=O)O,0.495,-3.6 (inactive),0.589 (inactive),0.454 (inactive),1.42 (inactive),0.783 (inactive),2.32 (inactive),0.499 (inactive),-0.0845,0.104,1.21 (inactive),0.722,-1.9,-3.59 (inactive),0.277 (inactive),0.585 (inactive)
NC(=O)N1C(=O)C2C(C1=O)C1C=C(CCCO)C2C(C2CC2)N1Cc1sc2ccccc2c1Cl (configuration not stated),0.146,-6.04 (inactive),0.691 (inactive),-0.744 (inactive),-0.0099 (inactive),0.269 (inactive),0.718 (inactive),0.152 (inactive),0.555,0.0374,0.632 (inactive),0.692,-0.672,-4.04 (inactive),-0.273 (inactive),-0.171 (inactive)
CCOC(=O)C[C@H]1[C@H](OC(=O)c2ccccc2-c2ccccc2)[C@@H](NC(=O)C2CCCCC2)c2cc(OCCCO)ccc2N1C(=O)c1ccc2ccccc2n1,-0.872,0.818 (inactive),-0.0667 (inactive),0.338 (inactive),-0.177 (inactive),0.743 (inactive),-0.53 (inactive),-0.12 (inactive),0.131,-0.0351,0.181 (inactive),0.727,0.433,-3.33 (inactive),0.0664 (inactive),-0.108 (inactive)
C[N+](C)(C)CCCCNC(=O)[C@H]1C[C@H]2C(=O)N[C@@H](Cc3ccccc3)C(=O)N2[C@H]1c1cccc(OCCO)c1,-3.26,1.07 (inactive),-0.476 (inactive),-30.8 (active),0.544 (inactive),0.103 (inactive),0.548 (inactive),0.779 (inactive),-0.863,0.459,0.875 (inactive),0.696,-0.352,-3.44 (inactive),0.88 (inactive),0.461 (inactive)
COCCOC(=O)N1C(=O)[C@@]2(c3cc(C#CCCO)ccc31)[C@H](c1ccccc1OCCO)N1[C@H](c3ccccc3)[C@H](c3ccccc3)OC(=O)[C@H]1[C@@H]2C(N)=O,-0.0989,1.42 (inactive),-1.49 (inactive),-0.0125 (inactive),-0.0199 (inactive),2.34 (inactive),0.641 (inactive),-0.605 (inactive),-1.45,-0.02,0.316 (inactive),0.732,-2.22,-3.69 (inactive),-0.271 (inactive),-0.0408 (inactive)
CCOC(=O)C1=CC[C@@H](c2ccccc2)N(S(=O)(=O)c2ccc(C)cc2)[C@H]1c1ccccc1I,0.76,1.25 (inactive),-0.0131 (inactive),-0.158 (inactive),1.05 (inactive),-0.217 (inactive),0.254 (inactive),0.202 (inactive),-1.16,-0.123,-0.0622 (inactive),0.77,-2.07,-1.19 (inactive),0.0035 (inactive),-0.763 (inactive)
CN1C(=O)C2C(C3CC3)C=C3CN(Cc4cccc(Cl)c4)[C@@H]([C@@H](O)Cc4ccccc4)C3C2C1=O (some centres not stated),0.313,-1.83 (inactive),0.076 (inactive),-0.0831 (inactive),0.601 (inactive),0.248 (inactive),0.942 (inactive),0.588 (inactive),-0.0321,-0.0264,0.163 (inactive),0.74,-0.185,-4.6 (inactive),-1.34 (inactive),-2.37 (inactive)
O=C1C2C=CC(C(O)c3c(F)cccc3Cl)N(Nc3ccc([N+](=O)[O-])cc3)C2C(=O)N1c1ccccc1 (configuration not stated),-0.0492,0.615 (inactive),-0.396 (inactive),0.406 (inactive),0.685 (inactive),0.378 (inactive),-0.333 (inactive),-0.194 (inactive),0.278,-0.357,1.03 (inactive),0.878,-0.545,-3.05 (inactive),0.982 (inactive),1.09 (inactive)
COc1ccc(C(O)C2C=CC3C(=O)N(c4ccccc4)C(=O)C3N2Nc2ccc(C#N)cc2)cc1OCc1ccccc1 (configuration not stated),-1.74,0.0151 (inactive),-0.829 (inactive),0.94 (inactive),1.45 (inactive),-0.396 (inactive),-0.933 (inactive),-0.0725 (inactive),-0.756,0.44,0.496 (inactive),0.556,-0.474,0.712 (inactive),-0.405 (inactive),-0.669 (inactive)
O=C(NCc1ccccc1)[C@@H]1c2ccccc2C(=O)N(Cc2cc(C(F)(F)F)cc(C(F)(F)F)c2)[C@H]1c1ccc(CO)cc1,-0.527,-0.247 (inactive),0.3 (inactive),0.819 (inactive),0.338 (inactive),1.06 (inactive),0.324 (inactive),0.0181 (inactive),1.03,-0.147,0.722 (inactive),0.221,-1.2,-3.95 (inactive),-0.0537 (inactive),-0.101 (inactive)
C=CCC(OC(C)=O)[C@@H]1[C@@H](N(Cc2ccc(-c3cccc(C(F)(F)F)c3)o2)C(=O)Cc2ccc(F)cc2)c2cc(OCCCO)ccc2N1C(=O)Cc1ccc2ccccc2c1 (some centres not stated),0.533,0.658 (inactive),0.647 (inactive),-1.35 (inactive),1.13 (inactive),-0.245 (inactive),-0.241 (inactive),-0.088 (inactive),0.0748,-0.132,-0.068 (inactive),-0.293,-0.328,-0.668 (inactive),0.19 (inactive),0.0472 (inactive)
CC(C)(C)OC(=O)CC[C@@]1(C(=O)NCCN2CCOCC2)N=C(c2ccc(OCCCO)cc2)O[C@@H]1c1ccccc1CN=[N+]=[N-],0.535,-0.51 (inactive),-0.743 (inactive),-0.918 (inactive),-0.0988 (inactive),-0.922 (inactive),-0.407 (inactive),-0.721 (inactive),-0.28,-0.0559,0.158 (inactive),0.729,-0.41,-4.93 (inactive),-0.0412 (inactive),-0.301 (inactive)
